Laboratory results reported in ChEMBL document CHEMBL3988442, “University of Dundee, Small-Polar-MMV Screening Library” (2021).
The whole screen tested about 48,000 compounds, of which about 13,000 (27%) showed an effect of 50% or more. The list shows a part of the results.

What follows are compounds tested on Wolbachia pipientis (assay: Anti-Wolbachia Cell-Based Screen). Conditions: 5 µM.
Format: functional
Set-up: scale not given: in the data most compounds retested in dose-response had high values
COc1ccc(N2CCC(N3C[C@H](NC(C)=O)[C@@H](C(C)C)C3)CC2)cc1 was tested, and the “Percent Effect” value was 0.1798%. In the case of CC(c1ccccc1)n1c(SCC(=O)O)nnc1-c1ccn[nH]1 (stereo not drawn), the “Percent Effect” value is reported as -4.886%. With O=C1O[C@@H]2CN(Cc3cccc(O)c3)C[C@@H]2N1CCCN1CCOCC1 the “Percent Effect” value was 15.85%. With CN(C)C(=O)CC1CCOc2ccccc21 (stereo not drawn) the “Percent Effect” value was -4.71%. For OC1CCN(C2CCN(c3ccc(Cn4ccnc4)cn3)CC2)CC1, the “Percent Effect” value was 89.01%. In the case of Cc1cc(C)nc(C2CCCN2C(=O)c2cnccn2)n1 (stereo not drawn), the “Percent Effect” value is reported as 104.9%. For N#Cc1cc(CSCCN2CCOCC2)ccc1F, the “Percent Effect” value was -6.22%. O=C(Nc1ccccc1)c1ccc(NCc2ccncc2)nn1 was tested, and the “Percent Effect” value was -22.46%. CSc1ccc(NC(=O)Nc2ccc3c(c2)N(S(C)(=O)=O)CC3)cc1 was tested, and the “Percent Effect” value was -6.619%. For COCCNC(=O)c1sc2ccccc2c1C1CCC(CN)CC1.Cl (stereo not drawn), the “Percent Effect” value was 140.8%. In the case of Cn1cc(-c2c(C#N)c(N)nc3c2CCc2[nH]ccc2-3)cn1, the “Percent Effect” value is reported as 4.236%. CC(C)N1CCCn2nc(C(=O)NCc3ccccc3F)cc2C1 was tested, and the “Percent Effect” value was -19.91%. With COCC(c1cccc(C(F)(F)F)c1)N(C)C(=O)c1ccncc1 (stereo not drawn) the “Percent Effect” value was -9.987%. For CNC(=O)c1ccc(C(=O)N2CCCC(n3ccnc3C)C2)cn1 (stereo not drawn), the “Percent Effect” value was 94.35%. Cc1noc(C)c1C(=O)N1CCC2(CC1)CC(Oc1ccccc1)CO2 (stereo not drawn) was tested, and the “Percent Effect” value was -6.513%. In the case of CN(C)c1nc2c(c(=O)[nH]1)Cc1ccccc1OC2, the “Percent Effect” value is reported as -4.691%. CC(C)(C)c1cc(NC(=O)CN(Cc2cccs2)Cc2cccs2)on1 was tested, and the “Percent Effect” value was 32.93%. For COCCC1COC2(CCN(C(=O)C3CCCC3)CC2)C1 (stereo not drawn), the “Percent Effect” value was -1.347%. In the case of Cc1ccc2c(c1)OCCCC2NCc1nnc2n1CCCCC2 (stereo not drawn), the “Percent Effect” value is reported as -3.349%. In the case of N#Cc1cccc(NC2CC(=O)N(Cc3cccc(F)c3)C2)n1 (stereo not drawn), the “Percent Effect” value is reported as 7.096%. With O=C(Nc1ccc(-n2cccn2)c(F)c1)C1CCN(C(=O)C2CC2)CC1 the “Percent Effect” value was -6.661%. With O=C(Cn1cccnc1=O)NC(Cc1ccsc1)c1ccccn1 (stereo not drawn) the “Percent Effect” value was -0.3817%. In the case of CCC(=O)N1CCCCC1c1nc(O)c2c(n1)CN(C(C)=O)CC2 (stereo not drawn), the “Percent Effect” value is reported as 111%. In the case of Cn1cc(CN2CCCC(CCc3ccc(F)cc3)C2)cn1 (stereo not drawn), the “Percent Effect” value is reported as 5.496%. In the case of Cc1nc(CN2Cc3nccn3CC(CN3CCCC3)C2)cs1.O=C(O)C(F)(F)F.O=C(O)C(F)(F)F (stereo not drawn), the “Percent Effect” value is reported as -3.569%. For O=C(O)c1cn(CC2CCCN(c3cnc4ccccc4n3)C2)nn1 (stereo not drawn), the “Percent Effect” value was 0.3718%. With CCc1ccsc1C(=O)N1CCN(CC(N)=O)CC1 the “Percent Effect” value was 101.9%. In the case of COC1CCCN(C(=O)c2sc(CC(C)C)nc2C)C1 (stereo not drawn), the “Percent Effect” value is reported as -1.564%. OCC(O)CN(CCN1CCOCC1)Cc1ccco1 (stereo not drawn) was tested, and the “Percent Effect” value was 99.07%. Cc1cnn(C2CCCN(C(=O)CCc3ccncc3)C2)c1 (stereo not drawn) was tested, and the “Percent Effect” value was 119.7%. For CCNc1cc2c(nn1)CCN(C(=O)Cc1ccc3c(c1)CCO3)C2, the “Percent Effect” value was -18.57%. In the case of Cc1noc(C)c1CN1CCn2c(COC(C)C)nnc2C1, the “Percent Effect” value is reported as -15.51%. For CCC(CO)NC(=O)Cc1ccc(NC(=O)CC2=CCCCC2)cc1 (stereo not drawn), the “Percent Effect” value was -16.18%. CC(C)CN1CCn2c(COCc3cccnc3)nnc2C1.O=C(O)C(F)(F)F.O=C(O)C(F)(F)F was tested, and the “Percent Effect” value was -7.115%. For COc1cccc(CC(=O)NCc2cnc(C)nc2C2CCCN2C)c1 (stereo not drawn), the “Percent Effect” value was 116.5%. For Cc1cc(C(=O)N2CCC(CCn3cccn3)CC2)c(C)o1, the “Percent Effect” value was -7.806%. For Cc1ccccc1CN1CCN(C(=O)c2ccn(C(C)(C)C)c2)CC1, the “Percent Effect” value was 106.5%. O=C(CN1CCOC1=O)N(Cc1ccccc1)Cc1nccs1 was tested, and the “Percent Effect” value was 101.3%. For O=C(Cc1ccon1)Nc1cncc(Br)c1O, the “Percent Effect” value was -6.673%. With Cn1ccc(CN2CCC(Oc3ccccc3)CC2)cc1=O the “Percent Effect” value was 0.4399%. For CC(C)COC[C@H]1CC[C@H]2[C@H](CCN2C(=O)c2ccncc2F)O1.O=C(O)C(F)(F)F, the “Percent Effect” value was 108.1%. In the case of CN(C)[C@@H]1CCN(c2ncccn2)[C@H]1Cc1ccncc1.O=C(O)C(F)(F)F.O=C(O)C(F)(F)F, the “Percent Effect” value is reported as -8.933%. For NC(=O)CCn1cc(CNCCCc2csc(N)n2)c2ccccc21, the “Percent Effect” value was 2.752%. CCN1CCC(NC(=O)CN2CCCCC2Cn2cccn2)CC1 (stereo not drawn) was tested, and the “Percent Effect” value was 8.022%. In the case of CC(=O)NC[C@]1(O)CCN(C(=O)c2ccc3c(c2)OCO3)C[C@H]1O, the “Percent Effect” value is reported as 124.1%. Cc1ccc(CN2CCOC3(COCCN(C(C)C)C3)C2)o1.O=C(O)C(F)(F)F.O=C(O)C(F)(F)F (stereo not drawn) was tested, and the “Percent Effect” value was -26.11%. For COc1ccccc1CCNC(=O)CNC1CCc2nc(C)nn2C1 (stereo not drawn), the “Percent Effect” value was -4.852%. In the case of CC(C)S(=O)(=O)CC(=O)NCC(Cc1ccc(F)cc1)C(N)=O (stereo not drawn), the “Percent Effect” value is reported as 124.5%. In the case of CC(C)c1cncnc1-c1cc(F)cc2c1OC(CN)C2 (stereo not drawn), the “Percent Effect” value is reported as -15.48%. In the case of CN(C(=O)CC1=CCCCC1)C1CCCN(C2Cc3ccccc3C2)C1 (stereo not drawn), the “Percent Effect” value is reported as -26.45%. FC(F)(F)C1CN(Cc2cnc3c(-c4ccccc4)cnn3c2)CCO1 (stereo not drawn) was tested, and the “Percent Effect” value was 27.88%. In the case of CCC(CC#N)n1ccc(C(F)(F)F)n1 (stereo not drawn), the “Percent Effect” value is reported as 100.1%. With CN(C)C(CNS(=O)(=O)c1cc(F)ccc1F)c1cccn1C (stereo not drawn) the “Percent Effect” value was 10.84%. For CCCS(=O)(=O)N1CCCC(c2cccc(C(=O)O)c2)C1 (stereo not drawn), the “Percent Effect” value was 9.239%. O=C(c1ccco1)N1C(CN2CCOCC2)[C@]2(O)CC[C@H]1CC2 (stereo partly drawn) was tested, and the “Percent Effect” value was 107%. With Cc1cccc(CO[C@@H]2C[C@H]3CN(C(=O)c4cnccn4)CCN3C2)n1 the “Percent Effect” value was -10.31%. For Cc1ccc(C(=O)N2CCN(CC(O)c3ccc(F)cc3)CC2)s1 (stereo not drawn), the “Percent Effect” value was -1.791%. In the case of Oc1ncccc1-c1nc(-c2cccc(CN3CCOCC3)c2)no1, the “Percent Effect” value is reported as -1.647%. COc1ccccc1N1CCN(C(=O)Cn2nc(C)c(C)c2C)C(C)C1 (stereo not drawn) was tested, and the “Percent Effect” value was 5.362%. With Cc1noc(Cl)c1CC(=O)NCCOc1ccc(F)cc1F the “Percent Effect” value was 16.27%. With CN1[C@H](CN2CCCC2)C[C@@H]2CN(Cc3ccoc3)CC[C@@H]21.O=C(O)C(F)(F)F.O=C(O)C(F)(F)F.O=C(O)C(F)(F)F the “Percent Effect” value was 3.946%. With CCc1cc(N2CCC(NC3CCOCC3)CC2)nc(N(C)C)n1 the “Percent Effect” value was -0.7364%. With c1cncc(COCC2CN(Cc3ccco3)Cc3nccn3C2)c1 (stereo not drawn) the “Percent Effect” value was 6.885%. In the case of NC(=O)c1noc(Cn2ncc3ccccc3c2=O)n1, the “Percent Effect” value is reported as -15.29%. Cc1nc2ccccc2c(=O)n1CCC(=O)N1CCNC(=O)C1 was tested, and the “Percent Effect” value was -8.423%. For CCOc1cc(C)ccc1NC(=O)N(C)Cc1cnn(C)c1, the “Percent Effect” value was 5.553%. In the case of CCN1CCC(CC(=O)NCC(O)c2cccc(OC)c2)CC1 (stereo not drawn), the “Percent Effect” value is reported as 5.929%. With O=C(c1cccc2[nH]ccc12)N1CCC2(CCOC2)C1 (stereo not drawn) the “Percent Effect” value was -0.4242%. In the case of N#CC1COCCN1S(=O)(=O)c1ccc(F)c(Br)c1 (stereo not drawn), the “Percent Effect” value is reported as -8.72%. In the case of Cn1cc(CN2CC3(CCN(Cc4ccsc4)C3)C2)cn1, the “Percent Effect” value is reported as -4.449%. With CN(C)C(=O)CN1CCCC1c1cccc(Cc2ccccc2F)n1 (stereo not drawn) the “Percent Effect” value was 121.7%. In the case of O=C(N1CCC(Oc2ccncc2)C1)C1(c2ccccc2F)CC1 (stereo not drawn), the “Percent Effect” value is reported as -11.14%. In the case of Cc1ccc(C(=O)N2CCn3cc(CN(C)Cc4ccco4)nc3C2)o1.O=C(O)C(F)(F)F, the “Percent Effect” value is reported as -7.52%. With CCc1nsc(N2CCCN(C(=O)c3ccsc3)CC2)n1 the “Percent Effect” value was 9.27%. For COc1cccc2c1OCC(NCCCOc1cccnc1)C2 (stereo not drawn), the “Percent Effect” value was 86.98%. Cc1nc(NC(=O)C2CCCN(C(N)=O)C2)sc1-c1ccccc1 (stereo not drawn) was tested, and the “Percent Effect” value was 3.163%. Cn1cc(C(=O)CC2CCCN2C(=O)c2ccn3ccnc3c2)cn1 (stereo not drawn) was tested, and the “Percent Effect” value was 8.483%. COc1ccc(CN(C)C(=O)c2nnc(CN(C)C)o2)cc1 was tested, and the “Percent Effect” value was -11.59%. In the case of CC(C)N1CC(C(=O)N2CCC(Oc3ccccc3Cl)CC2)CC1=O (stereo not drawn), the “Percent Effect” value is reported as -11.86%. For CN(C)C(=O)CN1CCC2(COCc3cnc(-c4ccccc4)nc32)C1 (stereo not drawn), the “Percent Effect” value was 100.5%. With COCCCNC(=O)CN(C)C(C)c1nc(C)no1 (stereo not drawn) the “Percent Effect” value was 131.6%. In the case of Cc1cc2c(N3CCCC(OCc4cccnc4)C3)ncnc2s1 (stereo not drawn), the “Percent Effect” value is reported as 0.4664%. With Cc1ccsc1CN(CCCN(C)C)Cc1ccccn1 the “Percent Effect” value was 97.01%. With COc1ccc(CNC(Cn2cncn2)c2ccccc2)cc1O (stereo not drawn) the “Percent Effect” value was -2.426%. With Cc1cc(C)n(CC2CCCN2CCS(=O)(=O)c2ccccc2)n1 (stereo not drawn) the “Percent Effect” value was -8.876%. With Cn1cc(-c2nc3c(cc2C(=O)O)CCN(C(=O)C2CC2)CC3)cn1.O=C(O)C(F)(F)F the “Percent Effect” value was -6.455%. CCOc1ccnc(N2CCN(C(=O)c3cn[nH]c3CC)CC2)n1 was tested, and the “Percent Effect” value was -0.2597%. In the case of O=C(c1csnn1)N1CCc2[nH]nc(COc3cccc(Cl)c3)c2C1, the “Percent Effect” value is reported as 7.373%. COc1cc(C)c(CNC(C)c2csc(C)n2)cc1OC (stereo not drawn) was tested, and the “Percent Effect” value was -9.97%. For Fc1cccnc1CN1CCCCC1c1ccn2ccnc2n1 (stereo not drawn), the “Percent Effect” value was 6.686%. For COc1ccc(Cl)cc1NCC(=O)NCc1cccnc1OC, the “Percent Effect” value was 108%. With COC(C)c1cccc(NC(=O)N(CCC#N)Cc2ccccn2)c1 (stereo not drawn) the “Percent Effect” value was 1.571%. O=C(NCCc1c[nH]cn1)C1CCCN(C2CCOCC2)C1 (stereo not drawn) was tested, and the “Percent Effect” value was -7.633%. With CC(c1nncn1C)n1cc(-c2cc(CN3CCCC3)cs2)nn1 (stereo not drawn) the “Percent Effect” value was 2.3%. With CCOc1cccc(CN2CCCn3nc(CNS(C)(=O)=O)cc3C2)c1 the “Percent Effect” value was -2.285%. CC(C)c1nc2c(n1C)CCN(CC(=O)Nc1ccncc1)C2 was tested, and the “Percent Effect” value was 127.6%. For CCc1nc(-c2noc3ccc(C(=O)NCCN(C)C)cc23)co1, the “Percent Effect” value was -6.651%. In the case of Cc1ncc(COc2ccc(N(C)S(C)(=O)=O)cc2)s1, the “Percent Effect” value is reported as -0.05196%. In the case of Cc1ccc(C)c(CC(=O)NC2CCC(N3C(=O)CCC3=O)CC2)c1 (stereo not drawn), the “Percent Effect” value is reported as 6.752%. For O=C1CC(c2ccc(F)cc2)Cc2[nH]c(=O)c(C(=O)O)cc21 (stereo not drawn), the “Percent Effect” value was -7.153%. For NC(=O)NC(=O)Cn1ccc2sccc2c1=O, the “Percent Effect” value was -7.139%. With COc1c(CNCc2nnc3n2CCCCC3)c(C)nn1C.Cl the “Percent Effect” value was -7.415%. CN1CCCC1CCn1ccnc1-c1nc2ccccc2[nH]1 (stereo not drawn) was tested, and the “Percent Effect” value was 1.274%.
